The text below walks through data of the supplement of paper PMC12340641.

The structures appear in SMILES notation. Structures can show the parent of a compound that is named as a salt.

In this experiment the test system is HEK293FT dCK*-IKZF1. Kind of experiment: relative growth recovery (pomalidomide 10 uM = 100%, DMSO = 0%); higher = more growth rescue (IKZF1 fusion degradation). Particulars: compound concentration: 5 uM; AraC concentration: 0.3 uM; overnight pretreatment + 4 days AraC. The method, boiled down:
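On day 5, whole-well imaging was used to count Hoechst 33342-stained nuclei of HEK293FT cells stably carrying a deoxycytidine kinase–IKZF1 fusion. These cells had received 5 μM compound 2 h after seeding, followed after overnight at 37 °C by a nucleoside suicide substrate at 0.3 μM plus medium for 4 days. Growth recovery was normalised on each plate against a reference degrader and vehicle, which defined 100% and 0%, and values are duplicate means from separate days.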
As to `COC1=C2C[C@@H](C)C[C@H](OC)[C@H](O)[C@@H](C)/C=C(\C)[C@H](OC(N)=O)[C@@H](OC)/C=C\C=C(/C)C(=O)NC(=CC1=O)C2=O` [Geldanamycin], the relative growth recovery was -11.4%.
The value for `CN1CCN(c2ncc(-c3cc(Cl)cc(Cl)c3Cl)c(N)n2)CC1` [sipatrigine] was 2.4%; that for `O=C(O)c1ccccc1Nc1ccc(CCc2ccc(Cl)c(Cl)c2)cc1` was 0.125%.
In the case of `O=C(CCCCCCC(=O)NO)NO`, the relative growth recovery was -0.655%.
The value for `O=C(OC)C1=C(C)NC(C)=C(C(OCCCN3CCC(C4=CC=CC=C4)(C5=CC=CC=C5)CC3)=O)[C@@H]1[C@]2=CC=CC([N+]([O-])=O)=C2` [dexniguldipine] was -5.83%; that for `O=C(Nc1cc(C(F)(F)F)cc(C(F)(F)F)c1)Nc1c(Br)cc(Br)cc1-c1nnn[nH]1` was -4.01%; that for `CC(CNC1CCCCC1)OC(=O)c1ccccc1` (stereo not drawn) [hexylcaine] was -0.215%.
The value for `COC(=O)C1=C(C)NC(C)=C(C(=O)OCC(C)C)C1c1ccccc1[N+](=O)[O-]` (stereo not drawn) [Nisoldipine] was -3.19%; that for `CCCCC/N=c1/ccn(Cc2ccccc2)c2ccccc12` was -2.79%.
As for `NC(=O)c1nnn(Cc2cc(Cl)c(C(=O)c3ccc(Cl)cc3)c(Cl)c2)c1N` [carboxyamidotriazole], the figure is -2.6%; as for `CC(O)(C(=O)Nc1ccc(S(=O)(=O)c2ccccc2)cc1)C(F)(F)F` (stereo not drawn), 0.77%.
Regarding `CN(C)CCCN1c2ccccc2Sc2ccc(C(F)(F)F)cc21`, the relative growth recovery turned out to be 1.67%.
In the case of `Cc1cc(Nc2ncc(Cl)c(Nc3ccccc3S(=O)(=O)C(C)C)n2)c(OC(C)C)cc1C1CCN(CC(=O)NCCOCCOCCOCCOCCOCCNc2cccc3c2C(=O)N(C2CCC(=O)NC2=O)C3=O)CC1` (stereo not drawn), the relative growth recovery amounted to 64.6%.
As for `Oc1c(Cl)cc(Cl)cc1Sc1cc(Cl)cc(Cl)c1O`, the relative growth recovery was -1.73%.
The value for `CNC(=O)c1cccc(-c2ccc3c(N4CCOC[C@@H]4C)nc(N4CCOC[C@@H]4C)nc3n2)c1` [Vistusertib (AZD2014)] was -12.9%; that for `COc1ccc2c(C)nc(Nc3nc(C)c(C)c(O)n3)nc2c1` [madrasin] was 0.18%.
As for `COc1cc(C(=O)NS(=O)(=O)c2ccccc2C)ccc1Cc1cn(C)c2ccc(NC(=O)OC3CCCC3)cc12` [Zafirlukast (Accolate)], the figure is 0.805%; as for `CC(NCCC(c1ccccc1)c1ccccc1)c1ccccc1` (stereo not drawn) [fendiline], 2.01%.
As for `COc1cccc2c(O)c3c(O)c4c(c(O)c3c(O)c12)=C(O[C@H]1C[C@H](N)[C@H](O)[C@H](C)O1)C[C@](O)(C(=O)CO)C=4` [Doxorubicin HCl], the figure is -13.4%.
Regarding `O=C1Nc2ccc(I)cc2/C1=C/c1cc(Br)c(O)c(Br)c1`, the relative growth recovery is -2.06%.
The value for `CC[C@@]1(O)C(=O)OCc2c1cc1n(c2=O)Cc2cc3c(N)cccc3nc2-1` [9-aminocamptothecin] was -12.4%.
The value for `O=C1[C@H]2CCCC[C@H]2C(=O)N1CCCCN1CCN(c2nsc3ccccc23)CC1` [Perospirone] was 13.7%.
In the case of `CN1CCN(Cc2ccc(-c3cnc4[nH]cc(-c5ccc6[nH]ccc6c5)c4c3)cc2)CC1`, the relative growth recovery is -11.6%.
The value for `COc1cc(OC)c(/C=C2/C(=O)Nc3ccccc32)c(OC)c1` was -11.3%.
As for `CO[C@H]1O[C@@H]2O[C@@]3(C)CC[C@H]4[C@H](C)CC[C@@H]([C@H]1C)[C@@]24OO3` [Artemether], the figure is -4.6%.
The value for `CSc1nc2cc(Cl)c(Oc3cccc(Cl)c3Cl)cc2[nH]1` was 0.015%; that for `O=c1[nH]c(=O)n([C@H]2C[C@H](O)[C@@H](CO)O2)cc1F` [Floxuridine] was -9.7%; that for `CCOC(=O)Nc1nc2ccccc2[nH]1` was -1.88%.
`COc1ccc(/C=C/C(=O)/C=C(O)/C=C/c2ccc(OC)c(OC)c2)cc1OC` [Dimethylcurcumin, ASC-J9]: the relative growth recovery is -5.62%.
As for `C[C@@H]1CC(=O)c2c(ccc3c2C(=O)c2cccc(O)c2C3=O)C1` [ochromycinone], the figure is -2.08%; as for `NCCNc1ccc(NCCN)c2c1C(=O)c1ccncc1C2=O.O=C(O)/C=C\C(=O)O.O=C(O)/C=C\C(=O)O` [Pixantrone (dimaleate)], -1.7%; as for `COc1ccccc1Oc1c(NS(=O)(=O)c2ccc(C)cn2)nc(-c2ccncc2)nc1OC` [Avosentan], -1.19%.
As for `COCC(=O)O[C@]1(CCN(C)CCCc2nc3ccccc3[nH]2)CCc2cc(F)ccc2[C@@H]1C(C)C` [mibefradil], the figure is -3.87%.
